OPRM1-OPRD1 inv: mu-delta opioid heterodimer inverse agonism | hit rate 0.21% among 340,000 | inhibition, % at 9.3 µM | cell-based MOR-DOR heterodimer luminescence; in the data active = inhibition above about 22%, passing the limit was not always enough;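 note: 0% = cells with DMSO and 100% = wells without cells with DMSO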
Target sequence (P35372 whole entry, looked up): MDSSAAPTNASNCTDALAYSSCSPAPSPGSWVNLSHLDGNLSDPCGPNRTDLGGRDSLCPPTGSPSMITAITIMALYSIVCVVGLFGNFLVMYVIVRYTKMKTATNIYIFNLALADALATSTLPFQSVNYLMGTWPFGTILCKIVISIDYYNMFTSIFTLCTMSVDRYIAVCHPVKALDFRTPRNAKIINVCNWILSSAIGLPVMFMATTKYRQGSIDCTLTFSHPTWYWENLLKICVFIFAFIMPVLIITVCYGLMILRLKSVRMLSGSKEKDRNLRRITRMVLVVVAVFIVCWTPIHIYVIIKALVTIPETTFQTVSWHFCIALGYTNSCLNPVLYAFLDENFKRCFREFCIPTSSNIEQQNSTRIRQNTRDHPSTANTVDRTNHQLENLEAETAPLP
Target sequence (P41143 whole entry, looked up): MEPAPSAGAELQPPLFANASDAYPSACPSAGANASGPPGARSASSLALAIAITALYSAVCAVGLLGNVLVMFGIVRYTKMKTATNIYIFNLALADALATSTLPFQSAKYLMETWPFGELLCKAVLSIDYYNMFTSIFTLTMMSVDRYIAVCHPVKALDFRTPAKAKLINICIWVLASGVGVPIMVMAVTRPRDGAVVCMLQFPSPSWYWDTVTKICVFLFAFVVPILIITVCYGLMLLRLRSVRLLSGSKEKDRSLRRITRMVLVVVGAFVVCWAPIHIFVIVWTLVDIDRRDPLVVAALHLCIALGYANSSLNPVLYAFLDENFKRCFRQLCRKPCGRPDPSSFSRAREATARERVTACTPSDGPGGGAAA
MOR-DOR ag: OPRM1-OPRD1 heterodimerization agonism; P35372+P41143; activation, % at 9.3 µM; AID 504326; hit rate 0.3% among 340,000; cells, luminescence; in the data active = activation above about 18%;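 note: 0% = vehicle-treated cells and 100% = reference agonist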
HTR5A inv ctr: HTR5A inverse agonism, opioid heterodimer counter-screen; P47898; inhibition, % at 9.3 µM; AID 504634; hit rate 0.083% among 340,000; HTR5A cell line, luminescence; in the data active = inhibition mostly above about 23%, no sharp cut-off; inactive = mostly below about 18%;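 note: 0% = cells with DMSO and 100% = no-cell wells with DMSO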
HTR5A ag: activates human HTR5A in OPRM1-OPRD1 agonist counter-screen. P47898. activation, % at 9.3 µM. AID 504692. HTR5A agonist assay, luminescence, cell-based. hit rate 0.61% among 340,000; in the data active = activation mostly above about 9.5%, no sharp cut-off; inactive = mostly below about 7.6%;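 note: 0% = cells with vehicle only and 100% = reference agonist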
Numbers without * were called inactive; i = inactive. This is a sample that favours compounds with a hit; in the whole collection about 1.1% have one here.

SMILES	OPRM1-OPRD1 inv	MOR-DOR ag	HTR5A inv ctr	HTR5A ag
CS(=O)(=O)c1ccccc1C(=O)N(CCC1=CCCCC1)c1c(N)n(Cc2ccccc2)c(=O)[nH]c1=O	9	-1	-7	3
Cc1ccc(OCC(O)Cn2c(=N)n(Cc3ccccc3)c3ccccc32)cc1 (stereo not given)	-13	3	4	12*
OCCN=C1CCCc2c1[nH]c1ccc(Cl)cc21	-15	3	-7	13*
CC(c1ccccc1)C1CC(=O)N(c2ccccc2)C1=O (stereo not given)	35*	-7	36*	-12
Cc1ccc2nc(C)cc(C(=O)OCC(=O)c3ccc(Cl)c([N+](=O)[O-])c3)c2c1	79*	-19	41*	-9
O=C(CCCCCn1c(=S)[nH]c2ccc(N3CCOCC3)cc2c1=O)NCc1ccc(Cl)cc1	-11	2	-35	13*
COC(=O)C1CCN(Cc2ccc(OCCCN3CCN(c4ccc([N+](=O)[O-])cc4)CC3)cc2)CC1	-14	3	2	-1
Cc1nc(-c2ccc(C(=O)Nc3ccc(F)cc3)cc2)cs1	-64	9	-37	13*
Cn1ncc2c(O/N=C(\N)c3ccc(C(C)(C)C)cc3)ncnc21	i	182*	-166	68*
CSc1ccc(S(=O)(=O)N2CCC(C(=O)NCc3ccccn3)CC2)cc1	3	-1	-4	1
COC(=O)c1cc(NS(=O)(=O)c2ccc(N3CCOCC3)c(NC(C)=O)c2)cc(C(=O)OC)c1	16	-3	1	4
CCOC(=O)c1sc(NC(=O)CN(CC(C)C)CC(C)C)c(C(=O)OCC)c1C	-2	0	-34	13*
Cn1c(/C=C/c2ccc(Cl)cc2)nc2ccccc2c1=O	-14	3	-37	9.8*
Cc1nnsc1C(=O)NNc1ccc(C(C)C)cc1	14	-3	-50	3
Cc1cccc(C(=O)NC(=S)Nc2ccc(Cc3ccncc3)cc2)c1	8	-1	-32	12*
Cc1cc(=O)oc2cc(OC(C(=O)O)c3ccccc3)ccc12 (stereo not given)	4	-1	-41	11*
COc1cccc(CN(C)C(=O)c2cccc(NC(=O)CC3SC(N4CCCCC4)=NC3=O)c2)c1OC (stereo not given)	10	-2	6	3
COc1ccc(-c2sc3ccc(N4CCOCC4)cc3c2C#CC2(O)CCCCC2)cc1	-25	4	-46	13*
CCn1c(SCC(=O)Nc2nc3ccc(OC)cc3s2)nc2c1c(=O)n(C)c(=O)n2C	5	-1	2	0
CC(C)C[C@H](NC(=O)c1nc[nH]c1C(=O)NC1CCN(C(=O)OC(C)(C)C)CC1)C(=O)OCc1ccccc1	-95	17	-38	12*
Cn1c(-c2c(N)n(CCCc3ccccc3)c3nc4ccccc4nc23)nc2ccccc21	-313	58*	3	1
CC(=O)Oc1ccccc1C(=O)N(C1CCCCC1)C1CCCCC1	-16	4	-14	4
O=C(N/N=C/c1cccc2ccccc12)c1ccc(CN2CCOCC2)cc1	7	-2	-42	12*
Cc1ccc(C(C)C)c(OCc2ccc(C(=O)N/N=C/c3ccc(O)c(O)c3)cc2)c1	-19	3	-38	14*
CNC(=S)N/N=C/c1cn(CCOc2ccc(OC)cc2)c2ccccc12	-30	6	3	12
SMILES	OPRM1-OPRD1 inv	MOR-DOR ag	HTR5A inv ctr	HTR5A ag
Nc1ccc2c(c1)C(O)c1cccc(C(=O)O)c1-2 (stereo not given)	14	-3	0	0
COc1ccc(Nc2nc(N)nc(CCl)n2)cc1	-108	21*	-176	48*
CC(C)CC1Nc2ncnc(N3CCN(c4ccccc4)CC3)c2N(Cc2ccccc2)C1=O (stereo not given)	-1	0	-3	1
COc1ccc(Cc2nnc(SCc3c(C)noc3C)n2C2CCCCC2)cc1OC	-6	1	-59	12*
C/C(=N\N=C1\NC(=O)CC(C(=O)O)S1)c1ccc(F)cc1 (stereo not given)	-4	1	3	-1
Cn1c(CN2CCCCC2)nc2cc(NC(=O)c3ccc(F)cc3)ccc21	2	0	-15	9.2*
Cc1ccc(NC(=O)Cn2c(O)c(N=NS(=O)(=O)c3ccc(C)cc3)c3ccccc32)cc1	53*	-9	-14	5
CCOc1ccc(NC(=O)CCCNC(=O)Cn2cnc3sc(C)c(C)c3c2=O)cc1	-6	1	-8	3
CN(C)S(=O)(=O)c1cccc(NC(=O)CSc2nc3c(cc2C#N)C(=O)CC(C)(C)C3)c1	-37	7	-49	13*
CC(C)Cn1cnc2c(SCc3ccccc3)nc(N)nc21	7	-1	6	-1
O=C(CCC(=O)OCc1cccc([N+](=O)[O-])c1)Nc1ccccc1Cl	18	-4	11	-5
C#CCOCCOCCOCCNc1nc(N2CCOCC2)nc(N2CCN(C(=O)CCCCCCCCCCNC(=O)[C@@H](CCSC)n3cc(CCO)nn3)CC2)n1	2	0	-2	14*
CCOC(=O)C1=C(C)N(CCCC(=O)O)C(=O)NC1c1ccccc1 (stereo not given)	16	-3	-3	2
Cc1ccc(S(=O)(=O)Nc2cccc(C(=O)NCC(c3ccco3)N(C)C)c2)cc1F (stereo not given)	-44	8	2	-1
O=C(O)c1cccc(N2C(=O)C3CC=C(Cl)CC3C2=O)c1 (stereo not given)	6	-1	-30	11*
CCOC(=O)C(Cc1ccccc1)NC(C)=O (stereo not given)	10	-2	-24	12*
O=C(NCC1(c2ccccc2)CCCC1)C(=O)NCC1(c2ccccc2)CCCC1	-3	1	9	9.9*
O=C(Cc1ccccc1)NN1C(=O)C2C3C=CC(C3)C2C1=O (stereo not given)	13	-2	11	-4
O=C(Nc1cccc(Cl)c1Cl)C1CCCO1 (stereo not given)	2	0	-4	1
CCN(CC)c1ccc(NC(=O)Nc2cccc(C(C)=O)c2)cc1	-4	1	-34	13*
CN(CC(=O)Nc1ccc(F)cc1)C(=O)C1Cc2ccccc2CN1S(C)(=O)=O (stereo not given)	17	-3	11	-4
COc1ccc(Cn2c(=S)[nH]c3cc(C(=O)NCc4cccnc4)ccc3c2=O)cc1	12	-2	-38	13*
CC(C)NS(=O)(=O)c1ccc(NC(=O)C(C)OC(=O)C2CCC2)cc1 (stereo not given)	12	-3	12	6
O=C(CCNc1ccc(F)cc1)c1cc2ccccc2o1	-35	8	7	-3
COCCNC(=O)c1cc(-c2ccc(-c3ccccc3)cc2)nc2ccccc12	15	-3	0	1
COc1ccc(CNCCS(=O)(=O)NN2CCOCC2)cc1	4	-1	6	-2
Cc1nc2ccc(NC(=O)[C@@H](NC(=O)c3c(F)cccc3F)C(C)C)cc2s1	12	-3	0	0
CN(C)c1nc(C(=O)Nc2ccccc2)nc(N(C)C)n1	5	-1	-1	2
CC[C@H](C)[C@H](NC(=O)c1ccccc1)C(=O)NC(CC(=O)O)c1ccc(F)cc1 (stereo not given in full)	-1	0	4	-1
C=CCn1c(SCC(=O)Nc2ccc3c(c2)OCCO3)nc2cc(C(=O)O)ccc2c1=O	16	-4	3	-1
